# FBW7 activator – human FBW7 E3 ligase activation, primary screen; AlphaScreen FBW7–phospho-cyclin E peptide binding, activator screen; normalized activity (activation), % at 26.1 µM; 0.13% of 650,000 active; AID 1259310; in the data active = normalized activity above about 1.9%;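 note: purified mutant Fbw7 with reduced substrate affinity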
# Target sequence (Q969H0 whole entry, looked up): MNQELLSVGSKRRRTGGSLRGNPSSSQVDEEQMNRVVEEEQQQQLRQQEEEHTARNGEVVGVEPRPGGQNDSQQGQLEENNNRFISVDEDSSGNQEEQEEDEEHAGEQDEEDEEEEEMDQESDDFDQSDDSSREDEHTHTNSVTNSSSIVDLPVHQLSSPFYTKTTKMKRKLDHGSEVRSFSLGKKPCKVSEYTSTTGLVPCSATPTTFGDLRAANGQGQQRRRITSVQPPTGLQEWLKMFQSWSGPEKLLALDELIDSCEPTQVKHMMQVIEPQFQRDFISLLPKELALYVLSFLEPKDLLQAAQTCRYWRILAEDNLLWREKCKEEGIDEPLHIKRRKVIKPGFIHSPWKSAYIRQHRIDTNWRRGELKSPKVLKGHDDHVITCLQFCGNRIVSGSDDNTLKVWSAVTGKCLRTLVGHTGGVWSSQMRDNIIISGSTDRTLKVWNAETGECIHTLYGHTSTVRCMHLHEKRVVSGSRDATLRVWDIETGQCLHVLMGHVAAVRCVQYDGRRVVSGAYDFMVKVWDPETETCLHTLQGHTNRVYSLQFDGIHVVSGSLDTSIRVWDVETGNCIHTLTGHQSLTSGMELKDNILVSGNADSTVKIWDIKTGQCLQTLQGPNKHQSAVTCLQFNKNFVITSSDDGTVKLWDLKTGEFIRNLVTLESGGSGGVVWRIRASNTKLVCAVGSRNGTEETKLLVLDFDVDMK
# MITF inh – blocks human microphthalmia-associated transcription factor; O75030; AlphaScreen MITF homodimerization, bead proximity signal; inhibition, % at 2.6 µM; 0.91% of 650,000 active; AID 1259374; in the data active = inhibition above about 50%;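 note: 0% = vehicle wells with protein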
# GPR151 activ – activates the human receptor GPR151 | Q8TDV0 | PathHunter beta-arrestin GPR151 cells, luminescence | activation, % at 11.2 µM | 1% of 650,000 active | AID 1508602; in the data active = activation above about 4.9%;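 note: 0% = median of compound wells and 100% = cells with positive control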
# TEAD-YAP inh – TEAD-YAP interaction inhibition | HEK-TIYL cells, TEAD-Gal4/YAP UAS-luciferase luminescence | inhibition, % at 9.12 µM | 1.4% of 640,000 active | AID 1259422; in the data active = inhibition above about 32%;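 note: 0% = median of test compound wells and 100% = reference inhibitor wells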
# Numbers without * were called inactive. This is a sample that favours compounds with a hit; in the whole collection about 3.4% have one here.
SMILES,FBW7 activator,MITF inh,GPR151 activ,TEAD-YAP inh
CN(C)c1ccc(/C=C(\NC(=O)c2ccccc2F)C(=O)Nc2ccc(F)c(Cl)c2)cc1,0,61*,0,-6
Cc1ccccc1Nc1nc(N)nc(CNc2ccc(Cl)cc2)n1,0,2,0,-14
O=C(NCc1nc2ccccc2[nH]1)c1ccnc(-c2ccc(N3CCOCC3)nc2)c1,0,6,-2,32*
CCCCCn1c(=S)[nH]c2ccc(F)cc2c1=O,0,7,0,-11
O=C(CN(Cc1ccccc1)S(=O)(=O)c1cc(Cl)ccc1Cl)N1CCCC1,0,22,3,-2
NC(=O)c1c(NC(=O)c2nc3ccccc3s2)sc2c1CCCCC2,0,15,-2,62*
CCSc1ccc(C(=O)Nc2ccccc2-c2nc3ccccc3[nH]2)cc1,0,-6,3,-3
CC(=O)Nc1ccc(Nc2nc(-c3cccc(N)c3)nc3c2ncn3-c2ccccc2)cc1,0,25,0,41*
Cc1c(C(=O)NCC2CCC(c3nc4ccccc4n3C)CC2)cnn1-c1ccccc1 (stereo not drawn),0,3,-1,4
Cc1c(NC(=O)c2ccc(COc3ccccc3)cc2)c(=O)n(-c2ccccc2)n1C,0,-2,0,4
COc1ccc(C2C(C(=O)OCCc3ccccc3)=C(C)NC3=C2C(=O)CC(c2cccs2)C3)cc1OC (stereo not drawn),0,0,-2,1
Cc1cc(C)c2c(N)c(C(=O)Nc3ccccn3)sc2n1,0,-2,-5,95*
CCOc1ccccc1Nc1nnc(SCc2nc3ccccc3c(=O)[nH]2)s1,0,4,-1,-9
C=CCNC(=O)CN1CCC(NC(=O)c2ccccc2OC)CC1,0,8,-1,5
CN1CCN(c2ccnc3c(-c4ccccc4F)cnn23)CC1,0,-12,1,67*
NC(=O)c1c(NC(=O)CCl)sc2c1CCC2,0,5,0,61*
OCc1nc2ccc(-c3ccc4nc(CO)[nH]c4c3)cc2[nH]1,0,15,-6,58*
Clc1cc(Cl)c2c(c1)C1C=CCC1C(c1ccccc1)N2 (stereo not drawn),0,12,0,10
COCCNc1c(-c2ccccc2)nc2ccc(C)cn12,0,5,-1,-24
COCCNc1ccc2ncc(-c3cccc(C(C)=O)c3)n2n1,0,-5,3,7
O=C(CSc1nnc2c(n1)[nH]c1ccccc12)Nc1ccc(Br)cc1,0,-3,-1,2
O=c1c(Nc2ccccc2)c(-c2ccc(Cl)cc2)c1=O,0,9,-1,47*
CCOc1ccccc1C(=O)Nc1cc(C)nn1-c1nc2ccccc2[nH]1,0,-2,2,54*
O=C(NN=C1CCCC1)c1n[nH]c2c1CCCC2,0,-1,1,42*
CC(=O)Nc1ccc(Nc2nc(-c3ccccc3)nc3c2ncn3-c2ccccc2)cc1,0,-8,0,8
SMILES,FBW7 activator,MITF inh,GPR151 activ,TEAD-YAP inh
Cn1c(Nc2nc(NCc3nc4ccccc4[nH]3)c3ncn(-c4ccccc4)c3n2)nc2ccccc21,0,10,0,19
CCCCc1ccc(NC(=O)C(=O)NCCc2ccc(Cl)cc2)cc1,0,6,0,13
O=C(Nc1cccc(-n2cnnn2)c1)C1CCCN(Cc2cc3ccccc3o2)C1 (stereo not drawn),0,3,0,41*
N#Cc1c(/N=C/c2ccc(O)c(O)c2)sc2c1CCCC2,0,6,0,43*
COc1ccc(S(=O)(=O)Nc2cc(OC)ccc2OC)cc1,0,-10,3,61*
COc1cc(C(=O)Nc2ccccc2-c2nc3ccccc3s2)cc(OC)c1OC,0,-3,-1,53*
COc1ccc(C(=O)Nc2nc3c(s2)CCCC3)c(OC)c1OC,1,8,-2,62*
CCCNC(=O)Cn1cnc2sc(C(=O)NCCCOC)c(C)c2c1=O,3.2*,-1,-2,-3
Cc1ccc(NC(=O)c2c(NC(=O)c3ccc(Br)cc3)sc3c2CCCC3)c(C)c1,2.1*,9,2,0
OCCN1CCN(C2CCN(Cc3cc(Br)ccc3O)CC2)CC1,0,53*,0,-11
c1cc(Cn2ccnc2)cc(Nc2nccc(-c3cncc(N4CCOCC4)c3)n2)c1,-1,-5,1,87*
c1ccc2c(c1)Cc1cc3ccccc3nc1-2,0,10,-9,47*
COc1cc([N+](=O)[O-])ccc1NC(=O)CN1CCC(C(N)=O)(N2CCCCC2)CC1,0,2,0,-11
COc1cccc(CC(=O)n2nc(N)c3cc4ccc(OC)cc4nc32)c1,0,4,0,8
CN(C)c1ccc(CN2CCN(CCO)CC2)cc1,0,77*,1,-5
O=C(COc1ccc([N+](=O)[O-])cc1)Nc1cc(C(F)(F)F)ccc1N1CCOCC1,0,-14,1,-12
CCN1CCN(CCCOc2cccc(C(C)C)c2)CC1,0,48,-1,7
c1ccc(CCNc2nccn3c(-c4ccsc4)cnc23)nc1,-1,-14,-1,50*
Cc1cccc(Cn2nc(C)c(NC(=O)c3ccccc3)c2C)c1,0,12,0,4
COc1ccc(C(Nc2cccc(C)n2)c2ccc3ccc(C)nc3c2O)cc1C (stereo not drawn),0,4,-2,42*
CCOc1ccc(NCc2ccc(O)c3ncccc23)cc1,-1,62*,0,11
O=[N+]([O-])c1cc(/C=N\Nc2nccs2)ccc1O,0,95*,0,0
CN1CCN(c2ccnc3c(-c4ccccc4Oc4ccccc4)cnn23)CC1,0,-9,0,-3
CN(C)c1ccc(/C=C/C(=O)/C=C/c2ccco2)cc1,1,63*,-1,-4
O=C(Nc1cccc(-n2cnnn2)c1)C1CCCN(Cc2ccccc2)C1 (stereo not drawn),0,-4,-1,2
CCOC(=O)c1ccc(NC(=O)c2ccc(OC(C)=O)cc2)cc1,0,0,-2,-43
O=C1N[C@@H](Cc2ccc(O)cc2)C(=O)N2CCN(Cc3cnn(-c4cccc(Cl)c4)c3)C[C@H]12,0,4,1,2
O=C(Nc1ccc(-c2noc(-c3cccc(Cl)c3)n2)cc1)c1ccco1,1,-10,0,54*
Cc1ccc(C)c(NC(=O)c2cc3c(=O)n4cccc(C)c4nc3s2)c1,0,3,0,11
CCCCNC(=O)C(=O)NC1CC1,0,-7,0,-10
